# A selection: hits, their analogues and other compounds. The true share with any hit is near 17%.
# HT1080NT lethal: kills 2HG-producing HT-1080-NT fibrosarcoma cells; Potency, µM (doses to about 46.1 µM), for inactives: top-dose activity, negative = less viability, actives largely listed as cytotoxic; 360,000 compounds, 1.6% hits; HT-1080-NT fibrosarcoma viability, CellTiter-Glo ATP luminescence, 48 h; AID 686970;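 note: NT is the 2HG producing partner of a matched IDH1 knockdown line; 0% = DMSO-treated cells and -100% = media-only wells without cells; nearly all actives have a fitted effect of over 55% in size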
#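 Compounds were tested in concentration-response format on HT-1080-NT cells for 48 hours at 37 degrees C. Cell viability came from CellTiter-Glo luminescence; curves were classified by r2, response magnitude and activity.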
# HT1080 IDH1KD tx: toxicity to HT-1080 IDH1 knockdown cells (counter line) | AID 686971 | 360,000 compounds, 2% hits | HT-1080 IDH1 knockdown viability, ATP luminescence, 48 h | Potency, µM (highest dose often 46.1 µM), for inactives: top-dose activity, negative = toxicity, most hits filed as cytotoxic;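 note: 0% = DMSO wells and -100% = cell-free medium wells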
#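 Viability of IDH1-knockdown HT-1080 fibrosarcoma cells was assessed by CellTiter-Glo after 48 h at 37 °C with titrated compound; concentration-effect curves were classified by fit quality and response size.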
# TDP1 cell CPT: growth inhibition of DT40 Tdp1-/-;hTDP1 cells with camptothecin (screen for TDP1 inhibitors) | Potency, µM (series often up to 46.2 µM), inactives show at the highest dose activity change, negative = growth inhibition, actives largely listed as inhibitors | chicken DT40 Tdp1-/-;hTDP1 cells + 20 nM CPT, ATP luminescence, 48 h | 420,000 compounds, 12% hits | AID 686979; note: % is set by controls: 0 for no effect and ±100 for the full control effect; nearly all actives have a fitted effect of over 55% in size
#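 Cell growth measured by CellTiter-Glo luminescence after a minimum 48 h, 37 C compound exposure with 20 nM CPT in Tdp1-knockout DT40 cells stably expressing hTDP1, seeded 400/well; qHTS titration format.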
# TDP1 cell noCPT: qHTS for Inhibitors of human tyrosyl-DNA phosphodiesterase 1 (TDP1): qHTS in cells in absence of CPT; DT40 Tdp1-/- hTDP1 cells, no CPT, ATP luminescence, 48 h; Potency, µM (doses to about 46.2 µM), without a hit: top-dose activity change, negative = growth inhibition, usual class: inhibitors; 420,000 compounds, 15% hits; AID 686978, 2013; note: % is set by controls: 0 for no effect and ±100 for the full control effect; nearly all actives have a fitted effect of over 55% in size
#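 Compound effects on proliferation are scored in DT40 Tdp1-/-;hTDP1 cells in the absence of CPT. ATP levels (CellTiter-Glo luminescence) are recorded after a ≥48 hr, 37 °C incubation.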
# TGFb inhibitor: TGF-b pathway inhibition; HepG2 CAGA-GFP TGF-b/SMAD3 reporter, GFP fluorescence, 18 h; TGF-beta stimulated, 500 pg/mL final; Potency, µM (highest dose often 46.1 µM), for the others: at the top dose activity, negative = inhibition, hits mostly inhibitors; 410,000 compounds, 1.2% hits; AID 588855; note: % is set by controls: 0 for no effect and ±100 for the full control effect; nearly all actives have a fitted effect of over 65% in size
#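 GFP signal (ex488/em500-530) from TGF-beta-stimulated HEPG2 CAGA-GFP cells, 500 pg/mL final, 18 h at 37 degrees C in DMEM plus 1% FBS, normalized to unstimulated and DMSO-stimulated controls.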
# HepG2 tox: HepG2 cytotoxicity, counter-screen for TGF-b inhibitors. HepG2 CAGA-GFP viability, ATP luminescence, 18 h. Potency, µM (doses to about 46.1 µM), for inactives: at the highest dose activity change, negative = cytotoxicity, most hits filed as cytotoxic. 410,000 compounds, 0.76% hits
#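 CellTiter-Glo luminescence gave cytotoxicity after 18 hours at 37 degrees C. The cells were HepG2 CAGA-GFP in 1% FBS DMEM, stimulated with 500 pg/mL TGF-beta after compound addition. %Activity was normalised to no-cell wells (complete cell-killing) and DMSO (no toxicity), and curves were fitted and classified.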
# An asterisk follows results filed as active; ? = inconclusive; / = not tested or not shown. Calls come from the whole dose curve; as a rule, active = well fitted curve in the direction sought with a large enough effect; inconclusive = small, poorly fitted or top-dose-only effect, or another doubt; inactive = no such curve, though single readings can be large; an effect the other way counts as inactive or inconclusive. Potency is the fitted concentration of half-maximal effect.
SMILES,HT1080NT lethal,HT1080 IDH1KD tx,TDP1 cell CPT,TDP1 cell noCPT,TGFb inhibitor,HepG2 tox
O=C(O)c1ccc(N=N/C(=N\Nc2ccc(C(=O)O)cc2)c2ccccc2)cc1,-9%,?,-27%,?,1%,3%
CCc1ccccc1NC(=O)CN1CCN(CC(=O)Nc2ccc3c(c2)OC2(CCCCC2)O3)CC1,-3%,-6%,18µM*,4.1µM*,-15%,-3%
Cc1cccc(-n2ncc3c(NCCc4ccc(S(N)(=O)=O)cc4)ncnc32)c1,-15%,-20%,29µM*,?,-16%,-26%
O=c1[nH]c2ccc(NCc3ccccc3F)cc2[nH]1,/,/,3%,-6%,?,3%
COc1ccc(C[C@@H]2C(=O)N[C@H](C)C(=O)N(C)[C@@H]3Cc4ccc(cc4)Oc4cc(ccc4O)C[C@H](C(=O)N[C@@H](C)C(=O)N[C@H](C)C(=O)N2C)N(C)C3=O)cc1,/,/,?,?,-82%,-13%
Cc1[nH]c2ccccc2c1/C=N/NC(=O)c1cc(-c2cccs2)[nH]n1,-10%,1%,?,21µM*,?,-33%
CC(C)(C)NC(=O)N1CCN(c2nc3ccc(Cl)cc3s2)CC1,-19%,?,23µM*,18µM*,0%,-5%
O=C(N/N=C/c1cccc2ccccc12)c1ccc(CN2CCOCC2)cc1,0%,-23%,?,?,0%,2%
O=C1c2ccccc2C(Nc2ccc3nc(-c4cccnc4)[nH]c3c2)N1Cc1ccco1 (configuration not stated),1%,2%,9.2µM*,7.3µM*,0%,2%
O=C(O)c1ccccc1C(=O)Nc1c(-c2ccccc2)nc2ccccn12,?,10%,8%,8%,4%,6%
CC(CCc1ccccc1)NC(=O)CNC(=O)c1ccccc1Br (configuration not stated),0%,0%,16%,0%,-3%,1%
O=C(NCCOc1ccc(F)cc1)C1CCC(=O)N(CCc2ccccn2)C1 (configuration not stated),-1%,-2%,-5%,-3%,-1%,3%
Cc1ccc(S(=O)(=O)N2[C@@H](c3ccc(C(C)C)cc3)C(C(=O)O)=C[C@H]2C(C)(C)C)cc1,-3%,-12%,?,-29%,5%,-3%
O=C(NCCc1cccnc1)c1cc(COc2ccc(F)cc2F)on1,?,?,?,23µM*,-6%,-12%
COc1ccc(-c2csc(N3N=C(C)C(C)C3=O)n2)cc1 (configuration not stated),-11%,-16%,?,?,-16%,-23%
N#Cc1nc(Cc2cccc3ccccc23)oc1NCc1ccc(F)cc1,?,?,?,21µM*,?,-38%
CCCCCCC(=O)N(O)C1CC(=O)N(c2ccc(Cl)cc2)C1=O (configuration not stated),2%,-1%,2.3µM*,2.9µM*,?,-13%
O=C(CC1(O)C(=O)N(Cc2ccccc2)c2ccc(Br)cc21)c1ccccc1 (configuration not stated),/,/,15µM*,5.8µM*,?,-60%
CC[C@]1(C(=O)OC)[C@H]2C(=O)N(C)C(=O)[C@H]2[C@H]2CN=C(SCc3ccc(C#N)cc3)N21,17%,2%,-10%,-4%,4%,-4%
O=c1oc2ccc(C#CC3(O)CCCCC3)cc2cc1-n1cc(C2(O)CCCCC2)nn1,1%,3%,4%,-16%,1%,0%
O=C(CC1C[C@H](C(=O)N2CCOCC2)[C@@]2(CCC3CCCC3)c3[nH]c4ccccc4c3CCN2C1=O)NCc1cccc(C(F)(F)F)c1 (some centres not stated),16%,10%,23µM*,?,24%,4%
COc1ccc(C(=O)c2cc([N+](=O)[O-])ccc2N2CCOCC2)cc1,?,0.15µM*,0.026µM*,0.033µM*,?,-23%

# From PubChem
